High-throughput results: PubChem BioAssay, Sanford-Burnham Center for Chemical Genomics
The list is not random: actives were taken first. Their share in the collection is about 3%.
SENP8 block-1: human SENP8 protease inhibitors, primary screen, biochemical, fluorescence, Nedd8 protein substrate, uHTS; hit rate 0.64% among 360,000; recombinant SENP8; inhibition, % at 20 µM; in the data active means inhibition mostly above about 40%, no sharp cut-off; inactive means mostly below about 27%
PPC-1+TRAIL kill: compounds killing PPC-1 cancer cells with TRAIL present, primary screen, TRAIL potentiator project, ATPLite luminescence, uHTS | PPC-1 cells + TRAIL, ATPLite viability luminescence | cell killing (% activity), % at 4 µM or 5 µM | hit rate 0.41% among 220,000 | AID 1443, 2008;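 active means cell killing above 50% in the first pass at 4 µM, then a duplicate retest at 5 µM averaging 50% or more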;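 further: plate controls were cells with TRAIL plus DMSO for no effect and medium-only wells lacking cells for full effect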
SENP7 inh: SENP7 protease inhibitors, primary screen, biochemical, luminescence, uHTS. recombinant SENP7, Z-RLRGG-aminoluciferin luminescence, 40 min. inhibition, % at 5 µM. hit rate 1.5% among 330,000. AID 434973, 2010;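 active means inhibition above about 50% at the single test dose, limit read from the data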;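 further: plate controls were DMSO with enzyme for no effect and no enzyme buffer wells for full effect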
C8 TRAIL sens: viability loss with TRAIL in NB7+C8 cells, primary screen, TRAIL sensitizer project, cell-based, ATPlite luminescence; inhibition (viability loss, TRAIL sensitization), % at 10 µM; hit rate 1% among 360,000;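 active means compounds causing at least 50% loss of cell viability in the single-dose screen, relative to plate controls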
SENP6 block: SENP6 protease inhibitors, primary screen, biochemical, luminescence, uHTS; hit rate 1.8% among 330,000; inhibition, % at 10 µM; Recombinant SENP6 catalytic domain, aminoluciferin luminescence; Sentrin-specific protease 6 (Homo sapiens), Q9GZR1;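 active means inhibition above about 50% at the single tested dose, limit read from the data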;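 further: plate controls were DMSO wells with enzyme for no effect and DMSO wells lacking enzyme for full effect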
Target sequence (Q9GZR1 628-1112 limits assumed): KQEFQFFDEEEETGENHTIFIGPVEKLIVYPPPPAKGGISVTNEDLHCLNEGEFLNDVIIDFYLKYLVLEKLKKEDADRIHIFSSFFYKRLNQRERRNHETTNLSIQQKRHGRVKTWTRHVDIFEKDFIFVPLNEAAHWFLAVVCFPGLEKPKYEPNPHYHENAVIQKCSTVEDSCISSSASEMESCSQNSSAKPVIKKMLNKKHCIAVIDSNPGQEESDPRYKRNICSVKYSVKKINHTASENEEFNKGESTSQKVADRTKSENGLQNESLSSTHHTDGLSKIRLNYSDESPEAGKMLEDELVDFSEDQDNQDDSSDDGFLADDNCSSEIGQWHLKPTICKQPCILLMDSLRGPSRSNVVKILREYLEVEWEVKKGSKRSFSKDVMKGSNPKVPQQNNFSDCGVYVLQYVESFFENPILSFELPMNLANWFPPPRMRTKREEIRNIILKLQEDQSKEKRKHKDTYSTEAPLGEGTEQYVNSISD
SENP8 block-2: SENP8 protease inhibitors, primary screen, biochemical, luminescence; purified SENP8, Z-RLRGG-aminoluciferin cleavage; inhibition, % at 10 µM; hit rate 1.2% among 330,000; in the data active means inhibition above about 50%
SENP8 conf: SENP8 protease inhibitors, retest, confirmation, biochemical, luminescence, single concentration. shares compounds with SENP7 inh. Recombinant SENP8, Z-RLRGG-aminoluciferin luminescence, 60 min. inhibition, % at 12.5 µM. hit rate 40% among 6,200;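 active means mean inhibition across replicates above about 50%, limit read from the data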
SENP6 conf: SENP6 protease inhibitors, confirmation, biochemical, luminescence, single concentration; hit rate 58% among 6,200; recombinant SENP6, Z-RLRGG-aminoluciferin luminescence; shares compounds with SENP7 inh; AID 488915, 2010; inhibition, % at 12.5 µM
SENP7 conf: SENP7 protease inhibitors, retest, confirmation, biochemical, luminescence, single concentration; shares compounds with SENP7 inh; recombinant SENP7, Z-RLRGG-aminoluciferin luminescence, 40 min; inhibition, % at 12.5 µM; hit rate 69% among 6,200; AID 488917, 2010
Casp3 SENP sel: caspase-3 protease inhibitors, confirmation, selectivity assay for SENP inhibitor project, biochemical, single concentration | shares compounds with SENP7 inh | purified caspase-3, Z-DEVD-aminoluciferin luminescence, 60 min | inhibition, % at 12.5 µM | hit rate 60% among 6,200;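 active means mean inhibition above about 50%, limit read from the data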;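 further: plate controls were enzyme with DMSO for no effect and wells without caspase-3 for full effect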
Luc interf: counter-screen for SENP inhibitors: luminescence interference. Pre-incubated SENP8/Z-RLRGG-aminoluciferin, luciferase luminescence interference. hit rate 39% among 6,200. inhibition, % at 12.5 µM. AID 488919. shares compounds with SENP7 inh;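 active means mean inhibition above about 50% when retested at one dose, limit read from the data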;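 further: plate controls were DMSO wells with completed reaction for no effect and substrate without enzyme for full effect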
Numbers without * were called inactive; . = no result given.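 How the source made its calls, unless noted: active means mean inhibition above about 50% in the one-dose retest (limit read from the data); inactive means the rest.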

SMILES	SENP8 block-1	PPC-1+TRAIL kill	SENP7 inh	C8 TRAIL sens	SENP6 block	SENP8 block-2	SENP8 conf	SENP6 conf	SENP7 conf	Casp3 SENP sel	Luc interf
Cc1ccc(O)c(NC(=O)c2cc(-c3ccccc3Cl)on2)c1	13	.	63*	16	25	0	-1	9	12	11	3
Cc1cccc(OCc2nc3ccccc3n2C)c1	23	.	29	0	45	-3	.	.	.	.	.
Cc1cc(C)nc(N/N=C/c2cccc([N+](=O)[O-])c2)n1	20	2	0	2	-8	5	.	.	.	.	.
COc1ccc(-c2cc3ccc(OC)cc3cn2)cc1	-474	.	84*	77*	68*	46	5	17	59*	41	-4
O=C1CC2(CCN(C(=O)c3cccc([N+](=O)[O-])c3)CC2)Oc2ccccc21	-63	.	4	12	2	7	.	.	.	.	.
CN(C(=O)CCN1C(=O)c2ccccc2C1=O)c1ccccc1	16	.	-8	1	1	3	.	.	.	.	.
Cc1ccc([N+](=O)[O-])cc1S(=O)(=O)Nc1cccc(-c2ccc(N3CCCC3)nn2)c1	13	.	16	7	90*	83*	62*	76*	87*	70*	6
CC1=NN(c2ccccc2)C(=O)/C1=C/c1c(O)n(-c2ccc(F)c(Cl)c2)[nH]c1=O	.	10	-6	.	84*	78*	5	66*	59*	4	55*
CCCCCCCCn1ccc(=N)cc1	16	31	3	30	-15	5	.	.	.	.	.
O=C(Oc1ccc(OC(=O)N2CCOCC2)cc1)c1ccccc1	22	33	56*	-5	38	26	-20	19	72*	47	-2
O=C(COC(=O)c1cccnc1Nc1ccccc1F)NC1CC1	0	-4	-13	6	-1	-21	.	.	.	.	.
Cc1[nH]n(C(N)=S)c(=O)c1N=Nc1ccc([N+](=O)[O-])cc1Cl	24	.	70*	3	94*	95*	81*	95*	98*	79*	13
CC12CCC(=O)N1C(C(=O)N1CCN(c3ccc(C(F)(F)F)cc3[N+](=O)[O-])CC1)CS2 (stereo not drawn)	-7	.	13	-9	-9	-5	.	.	.	.	.
Cc1nc2ccccc2n1S(=O)(=O)c1cc(C(=O)O)ccc1Cl	7	.	-7	-13	-19	-3	.	.	.	.	.
Cc1cc(C)c(S(=O)(=O)N2CCCCC2)c(C)c1N(C)S(=O)(=O)c1ccccc1	6	-9	-1	-9	-21	11	.	.	.	.	.
CCCC#Cc1ccc2c(c1)COc1c3ccccc3nn1-2	8	.	73*	37	92*	89*	53*	70*	90*	86*	28
Cc1ccc([N+](=O)[O-])cc1N=Nc1c(C)[nH]n(C(N)=S)c1=O	18	.	-2	-19	-20	1	.	.	.	.	.
COc1ccc(-n2ncc3c(N4CCCCC4)ncnc32)cc1	-351	.	98*	89*	96*	93*	95*	98*	103*	96*	95*
O=C1C(NS(=O)(=O)c2ccccc2)=C(N2CCN(c3ccc(F)cc3)CC2)C(=O)c2ccccc21	36	20	8	6	10	-1	.	.	.	.	.
CCSc1nnc(Cc2cc(=O)[nH]c(=O)[nH]2)n1-c1cc(C)ccc1C	16	18	15	-5	53*	-6	-4	-1	-6	-5	-4
Cc1cccc(C)c1N1C(=O)c2ccccc2NC(=O)C1C(=O)NCCc1ccccc1F (stereo not drawn)	-22	.	.	-2	.	.	.	.	.	.	.
Oc1cccc2ccc(/C=C/c3ccccc3Br)nc12	-46	.	70*	34	90*	82*	72*	87*	91*	78*	66*
O=C(N/N=C/c1ccc(-c2ccccc2C(=O)O)o1)c1cccs1	-307	22	19	0	51*	21	41	32	64*	73*	20
COc1cccc(-c2noc(-c3cccnc3)n2)c1	6	15	79*	40	81*	58*	26	68*	91*	84*	52*
Cc1cc(=O)[nH]c(SCCOc2ccc(OC(C)C)cc2)n1	7	25	89*	-2	94*	91*	91*	95*	100*	95*	58*
SMILES	SENP8 block-1	PPC-1+TRAIL kill	SENP7 inh	C8 TRAIL sens	SENP6 block	SENP8 block-2	SENP8 conf	SENP6 conf	SENP7 conf	Casp3 SENP sel	Luc interf
Cc1cccc(NCc2nc3ccccc3n2C)c1	15	22	56*	-9	50*	29	42	42	79*	71*	56*
O=C(O/N=C1\CCCc2ccccc21)c1ccc(F)cc1	9	9	95*	-2	78*	72*	11	55*	26	42	14
Cc1cc(COc2ccccc2)oc1C(=O)O	21	.	100*	-1	95*	97*	99*	100*	103*	88*	98*
O=C(N/N=C/c1ccc(O)c([N+](=O)[O-])c1)c1ccncc1	31	6	49	-20	57*	20	38	26	66*	79*	15
CC(C)c1ccc(OCc2nc(-c3ccccn3)no2)c(Br)c1	29	-2	69*	15	85*	67*	74*	82*	93*	63*	70*
CCOc1ccc(NC(=O)CN2CCc3ccccc3C2)cc1	14	.	6	-15	12	2	.	.	.	.	.
O=C(O)c1cc(C2CC2)nn1-c1ccccc1	14	-12	-5	5	-12	-11	.	.	.	.	.
CCOc1ccc2nc(NC(=O)c3ccco3)sc2c1	-238	.	97*	60*	97*	92*	93*	98*	102*	96*	83*
O=C(Nc1ccccc1)Nc1cccn(Cc2c(F)cccc2Cl)c1=O	-233	7	13	-1	58*	55*	17	49	92*	50*	14
